# In article PMC6451091, “NextPBM: a platform to study cell-specific transcription factor binding and cooperativity”:
# The full ranking holds about 3,700 sequences; the median of “z-score” is about 4, and the highest 2% start at about 8.4. This is one part of a sample in which the highest values are shown more often than they occur.
# Legend:
# PU.1 (IVT) [1] = target: PU.1 (IVT) (UniProt P17947 1-270); test: protein-binding microarray (PBM); 20 mM HEPES pH 7.9, 100 mM NaCl, 1 mM DTT, 0.2 mg/mL BSA, 0.02% Triton X-100, 2% milk, 0.4 mg/mL salmon testes DNA; 1 h; temperature not stated; high values mean tight binding; details: dsDNA, one strand shown
# In short: (§1)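 Full-length untagged PU.1 was made by coupled human in vitro transcription/translation. It was bound for 1 h to custom double-stranded DNA microarrays carrying 20-bp genomic sites and single-nucleotide variants, 10 probes per site (5 per orientation). The binding buffer was HEPES pH 7.9 with 100 mM NaCl, 2% milk and salmon testes DNA. Bound protein was detected with anti-PU.1 and then a fluorescent secondary antibody. Binding is a z-score from scanned fluorescence after linear-regression normalisation.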
# PU.1 (IVT) [2] = target: PU.1 (IVT) (UniProt P17947 1-270); test: as above; details: dsDNA, one strand shown; remark: listed apart in the source
# In short: as §1
sequence,measurement,setting,value
GCCTAGCACCAAAAAGGGAAGTGCATGCTGTGCTAGGTCTTGATTCGCTTGACGCTGCTG,binding signal,PU.1 (IVT) [1],6.52 z-score
GCCTAGCACAGCATGAGGAAGTGTCAGATGTGCTAGGTCTTGATTCGCTTGACGCTGCTG,binding signal,PU.1 (IVT) [2],4.45 z-score
GCCTAGCACTTGAAAAGGAAGTGCAACAAGTGCTAGGTCTTGATTCGCTTGACGCTGCTG,binding signal,PU.1 (IVT) [1],2.73 z-score
GCCTAGCACTGAAAGAGGAACTCTCACATGTGCTAGGTCTTGATTCGCTTGACGCTGCTG,binding signal,PU.1 (IVT) [1],4.89 z-score
GCCTAGCACAAAAAGAGGAAGAGAGAAAAGTGCTAGGTCTTGATTCGCTTGACGCTGCTG,binding signal,PU.1 (IVT) [2],5.63 z-score
GCCTAGCACAAAAAGAGGAAGTCTTTTATGTGCTAGGTCTTGATTCGCTTGACGCTGCTG,binding signal,PU.1 (IVT) [1],8.71 z-score
GCCTAGCACAACAAGAGGAAGTGGCTTTCGTGCTAGGTCTTGATTCGCTTGACGCTGCTG,binding signal,PU.1 (IVT) [1],5.51 z-score
GCCTAGCACAAAAGAAGGAAGTGGTTTATGTGCTAGGTCTTGATTCGCTTGACGCTGCTG,binding signal,PU.1 (IVT) [2],6.15 z-score
GCCTAGCACAAAAAGAGGAAGTCGTTTTCGTGCTAGGTCTTGATTCGCTTGACGCTGCTG,binding signal,PU.1 (IVT) [1],8.57 z-score
GCCTAGCACAAAAAGAGGAAGAGGAATAGGTGCTAGGTCTTGATTCGCTTGACGCTGCTG,binding signal,PU.1 (IVT) [2],5.98 z-score
GCCTAGCACCAAAAGAGGAAGTCATTTATGTGCTAGGTCTTGATTCGCTTGACGCTGCTG,binding signal,PU.1 (IVT) [1],8.11 z-score
GCCTAGCACAAAAAGAGGAAGTGCTTTTCGTGCTAGGTCTTGATTCGCTTGACGCTGCTG,binding signal,PU.1 (IVT) [1],8.49 z-score
GCCTAGCACAAAAAAAGGAAGTGGTGGTTGTGCTAGGTCTTGATTCGCTTGACGCTGCTG,binding signal,PU.1 (IVT) [1],6.87 z-score
GCCTAGCACAAAAAGAGGAAGTGGTTGTCGTGCTAGGTCTTGATTCGCTTGACGCTGCTG,binding signal,PU.1 (IVT) [1],8.71 z-score
GCCTAGCACAAAAAAAGGAAGTCAAAGTCGTGCTAGGTCTTGATTCGCTTGACGCTGCTG,binding signal,PU.1 (IVT) [1],6.75 z-score
GCCTAGCACAAAAGGAGGAAGTGGTTACAGTGCTAGGTCTTGATTCGCTTGACGCTGCTG,binding signal,PU.1 (IVT) [2],6.37 z-score
GCCTAGCACTATTTGAGGAAGTGTGAGAAGTGCTAGGTCTTGATTCGCTTGACGCTGCTG,binding signal,PU.1 (IVT) [1],5.91 z-score
GCCTAGCACTAAAGAGGGAAGTGGGAGCCGTGCTAGGTCTTGATTCGCTTGACGCTGCTG,binding signal,PU.1 (IVT) [1],3.74 z-score
GCCTAGCACGGAAAGTGGAACTGAAACTTGTGCTAGGTCTTGATTCGCTTGACGCTGCTG,binding signal,PU.1 (IVT) [2],1.93 z-score
GCCTAGCACGAAAAGAGGATGTGGATCTGGTGCTAGGTCTTGATTCGCTTGACGCTGCTG,binding signal,PU.1 (IVT) [2],3.52 z-score
GCCTAGCACAAAAACAGGAACTGGCCAGGGTGCTAGGTCTTGATTCGCTTGACGCTGCTG,binding signal,PU.1 (IVT) [2],5.89 z-score
GCCTAGCACCGAATGAGGAACTGATGCGGGTGCTAGGTCTTGATTCGCTTGACGCTGCTG,binding signal,PU.1 (IVT) [2],5.03 z-score
GCCTAGCACGAAAAGAGGAAGTCAAAATAGTGCTAGGTCTTGATTCGCTTGACGCTGCTG,binding signal,PU.1 (IVT) [1],8.29 z-score
GCCTAGCACAAAAAAAGGAAGTGGAATTAGTGCTAGGTCTTGATTCGCTTGACGCTGCTG,binding signal,PU.1 (IVT) [1],6.73 z-score
GCCTAGCACAAAAAGAGGAAGTCAAATTGGTGCTAGGTCTTGATTCGCTTGACGCTGCTG,binding signal,PU.1 (IVT) [1],8.3 z-score
GCCTAGCACAAAAAGAGGAAGTCAAATAAGTGCTAGGTCTTGATTCGCTTGACGCTGCTG,binding signal,PU.1 (IVT) [1],8.51 z-score
GCCTAGCACAAAAAGAGGAAGTCAAATTAGTGCTAGGTCTTGATTCGCTTGACGCTGCTG,binding signal,PU.1 (IVT) [1],8.57 z-score
GCCTAGCACGAAATGAGGAAGTCAAATTAGTGCTAGGTCTTGATTCGCTTGACGCTGCTG,binding signal,PU.1 (IVT) [1],7.71 z-score
GCCTAGCACGAAAAGAGGAAGTCACATTGGTGCTAGGTCTTGATTCGCTTGACGCTGCTG,binding signal,PU.1 (IVT) [1],8.32 z-score
GCCTAGCACGAAAAGAGGAAGTCACATTAGTGCTAGGTCTTGATTCGCTTGACGCTGCTG,binding signal,PU.1 (IVT) [1],8.62 z-score
GCCTAGCACGAGAAGAGGAAGTCAAATAAGTGCTAGGTCTTGATTCGCTTGACGCTGCTG,binding signal,PU.1 (IVT) [2],5.64 z-score
GCCTAGCACGAAAAGAGGAAGTCAGATTAGTGCTAGGTCTTGATTCGCTTGACGCTGCTG,binding signal,PU.1 (IVT) [1],8.07 z-score
GCCTAGCACAATAAGAGGAAGTCAAAATAGTGCTAGGTCTTGATTCGCTTGACGCTGCTG,binding signal,PU.1 (IVT) [2],6.65 z-score
GCCTAGCACGAAAAGAGGAAGTCAAATTAGTGCTAGGTCTTGATTCGCTTGACGCTGCTG,binding signal,PU.1 (IVT) [1],8.43 z-score
